High-throughput results: PubChem, National Center for Advancing Translational Sciences (NCATS)
This is a sample that favours compounds with a hit; in the whole collection about 4.5% have one here.
GBA activity: human lysosomal glucosylceramidase modulation | P04062 | purified enzyme, resorufin glucoside fluorescence (screen aimed at inhibitors), 20 min | Potency, µM | 48,000 tested, 1.1% active; in the data active = potency below about 15 µM; inconclusive = mostly about 16 µM to 33 µM;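 also: the screen sought inhibitors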
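Normal human glucocerebrosidase (0.2 nM final) was assayed with resorufin β-D-glucopyranoside (30 uM final) in 50mM citric acid/KH2PO4, 10mM sodium taurocholate, 0.01% tween-20, pH 5.9. Compounds were titrated; fluorescence (Ex 548, Em 600) read after 20 min at RT.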
Caspase-7 inhib: caspase-7 (human) inhibition, allosteric or competitive; P55210; recombinant caspase-7, Ac-DEVD-AFC fluorescence rate; Potency, µM (highest dose often 57.5 µM), for the others: top-dose activity change, negative = inhibition, hits mostly inhibitors; 75,000 tested, 0.02% active; active = well fitted inhibition curve with a large enough effect in the main read-out, with a control signal flat, not every such curve was filed as active; inconclusive = small, poorly fitted or top-dose-only effect, or a change in a side signal; also: % of control where 0% means no effect
Target sequence (P55210 24-198 limits assumed): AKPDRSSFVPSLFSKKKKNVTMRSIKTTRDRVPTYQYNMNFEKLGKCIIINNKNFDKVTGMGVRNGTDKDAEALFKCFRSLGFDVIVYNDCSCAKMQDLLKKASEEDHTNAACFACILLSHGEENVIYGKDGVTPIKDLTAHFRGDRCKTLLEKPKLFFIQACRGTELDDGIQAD
Target sequence (P55210 207-303 limits assumed): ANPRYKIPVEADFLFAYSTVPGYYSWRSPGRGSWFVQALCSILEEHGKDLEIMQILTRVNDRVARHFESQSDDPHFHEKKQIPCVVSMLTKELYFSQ
Casp1 inh: blocks human caspase-1 allosterically or competitively; P29466; Caspase-1 enzyme, Ac-WEHD-AFC fluorogenic rate; Potency, µM (top dose mostly 57.5 µM), without a hit: top-dose activity change, negative = inhibition, most hits filed as inhibitors; 75,000 tested, 0.03% active; AID 900;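 also: plate controls were vehicle for no effect and no substrate for full effect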
Target sequence (P29466 120-297 limits assumed): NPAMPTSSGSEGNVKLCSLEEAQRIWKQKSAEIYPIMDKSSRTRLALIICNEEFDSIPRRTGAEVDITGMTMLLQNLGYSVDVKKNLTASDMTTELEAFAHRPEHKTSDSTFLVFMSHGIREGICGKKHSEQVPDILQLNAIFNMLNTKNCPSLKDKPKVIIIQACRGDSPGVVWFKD
Target sequence (P29466 317-404 limits assumed): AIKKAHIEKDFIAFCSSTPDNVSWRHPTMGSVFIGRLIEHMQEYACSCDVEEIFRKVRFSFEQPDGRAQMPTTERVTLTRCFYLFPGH
ERK AVP inh: inhibitors of vasopressin-stimulated ERK signaling pathway; HEK293-V1b, vasopressin-stimulated pERK AlphaScreen; Potency, µM (highest dose often 57.5 µM), for the others: at the top dose activity, negative = inhibition, actives largely listed as inhibitors; 72,000 tested, 0.99% active; AID 995; also: % is scaled to controls: 0 for no effect and ±100 for the full control effect; nearly all actives have a fitted effect of over 55% in size
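V1b-HEK293 cells; cpd 30 min 37C; 25 nM vasopressin 5 min; lyse 10 min; AlphaScreen beads 5 hr RT. Normalized to DMSO basal and 25 nM vasopressin; AC50 by Hill fit.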
TSHR ag: agonists of human thyroid stimulating hormone receptor; HEK293-CNG-TSHR cells (CNG channel as cAMP sensor), membrane potential dye, cAMP; Potency, µM (series often up to 57.1 µM), without a hit: at the highest dose activation, actives largely listed as activators; 73,000 tested, 0.48% active; AID 926; P16473; active = well fitted activation curve with a large enough effect in the main read-out, with a control signal flat, not every such curve was filed as active; inconclusive = small, poorly fitted or top-dose-only effect, or a change in a side signal; inactive = no such curve, though single readings can be large or run the other way; % of control where 0% means no effect;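 also: the control signal comes from parental cells without the receptor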
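cAMP rise detected as CNG-channel membrane depolarization by fluorescent dye (emission 590 nm), 30 min after compound, following 60 min dye loading containing 100 uM RO 20-1724 at room temperature. Cells: TSHR/CNG HEK 293, with parental CNG HEK 293 as control.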
HEK293 cAMP ctrl: raises cAMP in parental HEK293 cells, TSHR agonist counter-screen; AID 938; parental HEK293 CNG cAMP sensor, membrane potential fluorescence; 73,000 tested, 2.5% active; Potency, µM (series often up to 57.1 µM), inactives show at the top dose activation, usual class: activators; also: % of control where 0% means no effect; nearly all actives have a fitted effect of over 55% in size
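Parental HEK 293 cells stably expressing a modified CNG channel (no TSHR) report cAMP rise as membrane depolarization. Membrane potential dye with 100 uM RO 20-1724 was loaded for 60 min at room temperature, then compound added for 30 min; fluorescence read at 590 nm.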
* marks the source's active call; other numbers are inactive results; ? = inconclusive; / = no result shown; ! = a repeat was not active; [ ] = another dose, or the depositor's remark. Unless noted, calls follow the shape of the dose curve; as a rule, active = well fitted curve in the direction sought with a large enough effect; inconclusive = small, poorly fitted or top-dose-only effect, or another doubt; inactive = no such curve, though single readings can be large; an effect the other way counts as inactive or inconclusive. Potency is read from the fitted curve at half-maximal effect.

SMILES	GBA activity	Caspase-7 inhib	Casp1 inh	ERK AVP inh	TSHR ag	HEK293 cAMP ctrl
N[C@@H](Cc1ncccn1)C(=O)O	/	4%[11.5 µM]	1%[11.5 µM]	-25%[11.5 µM]	-5%[11.4 µM]	14%[11.4 µM]
COC(=O)c1cccc(Nc2nc3ccccc3nc2C)c1	/	-13%	-13%	25µM*	?	32µM*
CC(C)(C)CNCCO	/	1%[11.5 µM]	-3%[11.5 µM]	-2%[11.5 µM]	1%[11.4 µM]	-5%[11.4 µM]
C[C@@H](C(=O)O)/C(=C/c1ccc2c(c1)OCO2)C(=O)O	/	0%[11.5 µM]	0%[11.5 µM]	4%[11.5 µM]	3%[11.4 µM]	1%[11.4 µM]
Cc1cccc(N(C)S(=O)(=O)c2ccc3[nH]cc(C(=O)N4CCOCC4)c(=O)c3c2)c1	>77	0%	2%	8%	15%	6%
Cc1ccccc1-c1nc(CS(=O)(=O)CC(=O)NCc2ccccc2)c(C)o1	/	-2%	-4%	0%	16µM*	27%
N#Cc1c(SCC(N)=O)nc(-c2ccccc2)c2c1CCCC2	>77	-2%	-3%	-28%	?	20µM*
CCOC(=O)C1CCN(C(=O)Nc2ccc3nc(-c4ccco4)c(-c4ccco4)nc3c2)CC1	/	?	/	25µM*	0%	-3%
Cc1ccc2c(c1)N(CC(=O)c1cccc(Cl)c1)C(=O)C(C)O2 (stereo not given)	>77	-2%	-2%	-1%	?	20µM*
COC(=O)c1ccc(C(NC(=O)OCc2ccccc2)/C(I)=C/[C@@H](C)C(=O)Nc2ccccc2)cc1 (stereo not given in full)	/	-1%	-2%	3%	27%	14%
Cc1ccc2cc(CN(Cc3cccs3)C(=O)c3ccco3)c3nnnn3c2c1C	>77	-3%	-9%	-7%	?	?
COC(=O)CC[C@@H](C)[C@@H]1CC[C@@H]2[C@@H]3CC[C@H]4C[C@@H](O)CC[C@@]4(C)[C@@H]3CC[C@]21C	/	-2%[11.5 µM]	2%[11.5 µM]	1%[11.5 µM]	7%[11.4 µM]	2%[11.4 µM]
CCN(CC)CCCCNC(=O)c1ccc(Cc2nc3ccccc3[nH]2)cc1	/	1%	-1%	/	-3%	-6%
O=C(CN(Cc1ccco1)C(=O)CNS(=O)(=O)c1ccc(F)cc1)NCCc1ccccc1	>77	2%	1%	-16%	-1%	8%
CC(C)[C@H]1C(=O)C(C(N)=O)=C(O)[C@]2(O)C(=O)C3=C(O)c4c(O)ccc(N(C)C)c4C[C@H]3C[C@@H]12	/	-3%	3%	-8%	3%	9%
COc1ccc(N2CCN(C(=O)C(Cc3ccccc3)n3cccc3)CC2)cc1 (stereo not given)	/	-5%	-3%	25µM*	-3%	8%
COc1ccccc1CNc1ccnc(-c2cccnc2)n1	/	-2%	-2%	-25%	?	?
O=c1cc(CSc2nnc(COc3ccc(Cl)cc3)o2)c2ccccc2[nH]1	?	-10%	1%	14%	?	25µM*
Cc1cccc(OCC(=O)Nc2ccc3c(c2)OCO3)c1C	/	-2%	-2%	-11%	?	?
COc1ccc(Nc2cc(C(=O)NCCCN3CCN(C)CC3)c3ccccc3n2)c(OC)c1	>77	0%	-1%	1%	-6%[11.4 µM]	16%
CCc1cc(C(=O)OC)c(NC(=O)CC2NCCNC2=O)s1 (stereo not given)	>77	0%	-1%	-19%	5%	-1%
CN[C@@H]1[C@H](O)[C@H](NC)[C@@H]2O[C@]3(O)C(=O)C[C@@H](C)O[C@H]3O[C@@H]2[C@H]1O	/	/	/	/	1%	3%
Fc1ccc(-c2nnc(-c3ccc(Cl)cc3Cl)o2)cc1	/	2%	-4%	/	14%	14%
O=c1c(-c2cccs2)nc2cnc(Nc3ccccc3)nc2n1C[C@H]1CCCO1	/	?	/	13%	1%	18%
Oc1ccccc1-c1nc(NCC2CCCO2)c2ccccc2n1 (stereo not given)	>77	-27%	?	32µM*	23%	3%
SMILES	GBA activity	Caspase-7 inhib	Casp1 inh	ERK AVP inh	TSHR ag	HEK293 cAMP ctrl
COc1ccc(-n2nnc3c(=O)n(Cc4cccc(C)c4)cnc32)cc1	>77	0%	0%	5%	?	25µM*
CCc1cc(C(=O)OC)c(N2C(=O)C3C4C=CC(C4)C3C2=O)s1 (stereo not given)	>77	1%	-1%	-8%	7.9µM*	4%
CCCCOc1ccc(-c2c(C#N)c(N)nc(SCC(N)=O)c2C#N)cc1	8.8*	-20%	-5%	3%	-25%	-17%
CC(C)(C)Cn1nc(-c2ccc(Cl)cc2)c2c(N)ncnc21	/	0%	-2%	16µM*	3%	-7%
CCOc1ccc(Br)cc1/C=N/O	/	-2%	-2%	-37%	?	4µM*
CCC(C(=O)NCc1ccco1)N(C(=O)CNS(=O)(=O)c1ccc(C)cc1)c1ccccc1OC (stereo not given)	>77	0%	-5%	-5%	?	16µM*
COc1ccc(C2c3c(-c4cc(Cl)c(C)cc4O)n[nH]c3C(=O)N2Cc2cccnc2)cc1OC (stereo not given)	>77	-12%	-5%	?	7.9µM*	9%
Brc1ccc(C2=Nn3c(nnc3-c3ccncc3)SC2)cc1	>77	-1%	0%	-12%	11%	4%
COC(=O)[C@@]1(C)C=C[C@@H](Cc2ccccc2)N1C(=O)c1ccccc1	/	-3%	2%	-14%	?	20µM*
Cc1ccc2c(c1)N(CC(=O)N(Cc1ccc3c(c1)OCO3)CC1CCCO1)C(=O)C(C)O2 (stereo not given)	/	-1%	0%	0%	?	20µM*
O=C1NC(=O)c2cc(Nc3ccccc3)c(Nc3ccccc3)cc21	/	-5%	0%	32µM*	/	/
Cc1cc(C)n(-c2nc(NCCO)c3c4c(sc3n2)CCCC4)n1	>77	-4%	-1%	-17%	16%	17%
O=P(O)(O)C(O)C(F)(F)C(F)(F)C(F)(F)C(F)F (stereo not given)	>77	1%	-2%	10%	?	4µM*
C[C@@]12CC[C@H]3[C@H](CC=C4C[C@@H](O)CC[C@@]43C)[C@@H]1CC[C@@H]2N(CCO)CCO	/	-2%[11.5 µM]	-2%[11.5 µM]	0%[11.5 µM]	0%[11.4 µM]	-12%[11.4 µM]
CC(C)C[C@@H](CC(=O)N[C@@H](CCC(=O)O)CC(=O)O)NC(=O)[C@@H]1CNCC[C@H]1NC(=O)C[C@@H](NC(=O)C[C@H](Cc1ccccc1)NC(=O)[C@@H]1CCCC[C@H]1N)C(C)C	/	/	/	/	2%	7%
O=C(NC1c2ccccc2-c2ccccc21)N1CCCCC1	/	2%	-1%	-11%	?	3.2µM*
CN1CCN(c2ccncc2S(=O)(=O)N2CCN(C)CC2)CC1	/	0%[11.5 µM]	-2%[11.5 µM]	7%[11.5 µM]	5%[11.4 µM]	0%[11.4 µM]
Cc1cc(C)n(-c2nc3ccccc3nc2N2CCCCCC2)n1	>77	-25%	?	145%	?	20µM*
COc1cccc2cc(-c3nnc(SCC(=O)Nc4cc(C(F)(F)F)ccc4Cl)n3N)oc12	>77	-1%	-1%	-10%	?	25µM*
